# NPC1 prom act: NPC1 promoter activation; 320,000 compounds, 2.4% hits; Huh7 NPC1 promoter luciferase reporter, 24 h; AID 485313; Potency, µM (highest dose often 9.22 µM), for the others: at the top dose activation, hits mostly activators; note: % of control where 0% means no effect; nearly all actives have a fitted effect of over 60% in size
#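 In 1536-well qHTS, Huh7 cells harboring an NPC1 promoter–luciferase construct received compound for 24 h; activation was quantified by luminescence following luciferase reagent addition.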
# ELG1 genotoxic: genotoxicity induction in ELG1-luciferase HEK293T cells; Potency, µM (titrated, usually from 46 µM), inactives show top-dose activity change, positive = activation, hits mostly activators; 330,000 compounds, 1.3% hits; HEK293T ELG1-luciferase reporter, luminescence, 16 h; note: % of control where 0% means no effect; nearly all actives have a fitted effect of over 60% in size
#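 HEK293T cells expressing luciferase-tagged ELG1 were exposed to compound or DMSO vehicle for 16 hr at 37 °C and 5% CO2. Luciferase activity was then measured with ONE-Glo after 30 min at room temperature.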
# Rab9 promoter act: Rab9 promoter activation; Potency, µM (series often up to 9.22 µM), without a hit: at the highest dose activation, negative = inhibition, hits mostly activators; AID 485297; 320,000 compounds, 2.8% hits; Huh7 Rab9 promoter-luciferase reporter, luminescence, 24 h; note: % of control where 0% means no effect; nearly all actives have a fitted effect of over 60% in size
#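 Steps: seed 1500 Huh7 Rab9-luc cells per well, rest 2 h at 37 °C; add compound in DMSO; incubate 24 h; add luciferase reagent, 10 min ambient; read luminescence.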
# FLuc modulator: counter-screen for miR-21 project: firefly luciferase inhibitors or activators. P08659. purified FLuc, Km substrates, luminescence inhibition. Potency, µM (titrated, usually from 57.5 µM), for the others: top-dose activity change, negative = inhibition, most hits filed as inhibitors. 360,000 compounds, 6.9% hits. AID 588342;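 note: plate controls were vehicle for no effect and reference inhibitor for full effect; nearly all actives have a fitted effect of over 55% in size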
# Target sequence (P08659 whole entry, looked up): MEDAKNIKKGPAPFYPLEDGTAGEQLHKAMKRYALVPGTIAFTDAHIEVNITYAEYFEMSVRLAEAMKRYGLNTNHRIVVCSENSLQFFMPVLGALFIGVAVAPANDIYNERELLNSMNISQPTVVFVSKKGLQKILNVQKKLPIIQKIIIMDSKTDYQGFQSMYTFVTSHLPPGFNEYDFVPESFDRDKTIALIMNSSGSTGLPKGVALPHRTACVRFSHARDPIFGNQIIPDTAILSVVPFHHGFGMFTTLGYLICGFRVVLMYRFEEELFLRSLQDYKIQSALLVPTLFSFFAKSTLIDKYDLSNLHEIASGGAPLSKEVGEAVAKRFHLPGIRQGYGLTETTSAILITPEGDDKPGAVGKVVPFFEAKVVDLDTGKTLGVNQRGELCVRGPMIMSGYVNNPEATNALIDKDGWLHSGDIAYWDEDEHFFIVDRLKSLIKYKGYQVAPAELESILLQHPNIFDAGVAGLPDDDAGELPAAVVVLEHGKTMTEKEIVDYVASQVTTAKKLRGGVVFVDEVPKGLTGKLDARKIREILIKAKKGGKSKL
#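 Purified P. pyralis luciferase (10nM final) with 10uM D-luciferin and 10uM ATP (Km levels) in 50mM Tris acetate pH 7.5, 10mM Mg acetate, 0.01% Tween-20, 0.05% BSA; qHTS 6-point titration, ~60 µM downward; luminescence read.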
# SMN2 splice enh: enhancers of SMN2 splice variant expression; HEK293 SMN2-luciferase splicing reporter, luminescence, 30-36 h; Potency, µM (top dose mostly 46.1 µM), inactives show at the top dose activity change, positive = activation, usual class: activators; AID 1458; 210,000 compounds, 2.8% hits; note: % of control where 0% means no effect; nearly all actives have a fitted effect of over 55% in size
#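 qHTS luciferase splicing reporter: luminescence rises when SMN2 exon 7 is included in transfected HEK293 cells. Compound exposure lasted 30-36 h at 37C, with 4.5 mM final sodium butyrate as control, followed by a ONE-Glo read.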
# * hit, by the source's call; ? = inconclusive; · = not tested or not shown; [ ] = dose if it differs, or a comment. An excerpt weighted towards active compounds, which were near 7.5% of everything screened. Calls come from the whole dose curve; as a rule, active = well fitted curve in the direction sought with a large enough effect; inconclusive = small, poorly fitted or top-dose-only effect, or another doubt; inactive = no such curve, though single readings can be large; an effect the other way counts as inactive or inconclusive. Potency is the fitted concentration of half-maximal effect.
SMILES,NPC1 prom act,ELG1 genotoxic,Rab9 promoter act,FLuc modulator,SMN2 splice enh
CCOC(=O)c1cc(-c2ccccc2)n(CC(=O)Nc2ccc(CC)cc2)c1C,·,·,·,-3.2%,·
Oc1ccc(C=Nc2ccccc2-c2nc3ccccc3[nH]2)cc1,?,9.4%,13.4%,26.9µM*,12.6µM*
Cc1ccc(NC(=O)CCc2c(C)nc3cc(-c4ccccc4)nn3c2C)cc1F,·,·,·,10.7µM*,19.1%
CC(=O)N/N=C\c1ccccc1OC/C=C/c1ccccc1,?,16.4µM*,26.7%,-17.2%,·
CCOc1ccc(CNC(=O)c2ccc(-c3nc(CS(=O)(=O)c4ccccc4)c(C)o3)cc2)cc1,·,·,·,-1.1%,·
COc1ccc(/C(C)=N/Nc2nc(C)c(C(C)=O)s2)cc1,-2.5%,3.4%,-0.6%,?,·
O=c1c2ccccc2sn1-c1nccs1,0.8%,-2.6%,-0.5%,8.49µM*,6.1%
CC(=O)Nc1ccc(S(=O)(=O)Nc2ccccc2C(=O)N2CCCCC2)cc1,1.9%,-10.5%,-1.4%,3.8%,·
CN(Cc1cc(C(C)(C)C)cc(Br)c1O)Cc1cc(C(C)(C)C)cc(Br)c1O,·,·,·,·,-10.5%[9.22 µM]
CC1(C(=O)O)CCC(C(=O)Nc2ccc(F)cc2)C1(C)C (configuration not stated),-0.2%,1.9%,3.9%,0.2%,·
CCN(CC)c1ccc(NC(=O)C2COc3ccc(OC)cc3C2)c(C)c1 (configuration not stated),·,·,·,3.1%,·
CN(C(=O)c1ccccc1C(=O)OCC(=O)c1ccc(F)cc1)c1ccccc1,0.6%,-1.2%,-4.6%,?,·
Cc1nc2ccc(C(=O)N/N=C/c3ccccc3O)cc2[nH]1,?,?,?,12µM*,·
Cc1ccc(C2c3c(oc4ccccc4c3=O)C(=O)N2CCCN2CCOCC2)o1 (configuration not stated),1.6%,6.7%,0.7%,2.8%,7.08µM*
COc1ccc(NC(=S)N2CCCC(c3nc4ccc(C)cc4[nH]3)C2)cc1 (configuration not stated),-1.1%,-1.8%,-6.3%,13.5µM*,·
O=C(COC(=O)CNC(=O)c1cccc(OC(F)F)c1)NNC(=O)c1ccccc1,0.6%,2.4%,-3.7%,2.7%,·
O=C(O)c1ccc(/C=N/Nc2ccc(C(F)(F)F)cn2)cc1,0.398µM*,?,?,4.78µM*,12.6µM*
COCCNC(=O)COc1ccc(OCCNC[C@H](O)COc2ccccc2)cc1,·,·,·,·,-3.7%
C/C(=N/OCc1ccc(Br)cc1)c1ccccn1,3.98µM*,4.61µM*,2.51µM*,3.01µM*,14.1µM*
CCOC(=O)Cn1cc(C(=O)c2cccs2)c2ccccc21,1.8%,-1.6%,-5.1%,?,0.141µM*
CCOc1ccccc1NC(=O)c1nnn(-c2ccc3c(c2)OCCO3)c1N,-4.2%,-1.7%,?,16.9µM*,·
O=C(NCCc1ccccc1)Nc1ccc2c(c1)OCO2,2.51µM*,?,1.41µM*,10.7µM*,14.1µM*
COC(=O)[C@@]1(Cc2ccc(OC)cc2)[C@H]2c3cc(C(=O)N4CCCC4)n(CCF)c3C[C@H]2CN1C(=O)c1ccccc1,·,·,·,·,-7.1%
COc1ccc(/C=C2\CCOC2=O)cc1,10.5%,1.1%,13.1%,-18.2%,-15.1%
c1csc(C2=NNC(=NC3CCCCC3)SC2)c1,1.26µM*,?,1µM*,4.78µM*,12.6µM*
SMILES,NPC1 prom act,ELG1 genotoxic,Rab9 promoter act,FLuc modulator,SMN2 splice enh
N#C/C(=C\c1c(F)cccc1Cl)C(=O)NC1CC1,-4.6%,-9.9%,-4.5%,-15.5%,·
CCC(=O)Nc1cccc(C(=O)Nc2nccs2)c1,10.5%,0.6%,11.3%,?,·
CCCOc1ccc(C(=O)Nc2cc(-c3nc4ccccc4[nH]3)ccc2C)cc1,·,·,·,?,-2.5%
Cc1ccc(NC(=O)CO/N=C(\N)c2ccccc2)cc1C,·,4.7%,·,·,·
CC(C)c1cc(-c2nc(-c3ccccc3)no2)n[nH]1,·,·,·,1.69µM*,·
COc1ccccc1NC(=O)CCCC(=O)OCC(=O)c1ccc(F)cc1,-5.7%,-2.7%,-6.2%,-15.5%,·
Cc1cc(OCc2nc3ccccc3s2)ccc1N,1µM*,2.91µM*,0.562µM*,1.51µM*,·
O=C(/C=C/Nc1ccc(Br)cc1F)c1ccccc1,1.26µM*,?,0.447µM*,0.107µM*,-42.6%
O=C(COc1ccc2c(c1)OCO2)Nc1nccs1,0.398µM*,2.31µM*,0.447µM*,1.69µM*,·
CCOC(=O)N1CCN(C(=O)c2oc3ccc(S(=O)(=O)N4CCOCC4)cc3c2C)CC1,1.0%,-5.6%,0.7%,1.0%,-18.5%
Fc1ccc(-c2nnc(Cc3ccc(Cl)cc3)o2)cc1,?,?,26.3%,16.9µM*,·
COc1ccc(-c2cc(C(=O)OCC(=O)N3CCOCC3)c3ccccc3n2)cc1,·,1.4%,·,·,·
COc1ccc(NC(=O)CSc2nc3c(sc4ccccc43)c(=O)n2CCCN2CCCC2)cc1,-6.0%,13.0%,-6.1%,2.2%,·
COc1ccccc1CCNC(=O)c1nc(-c2cccs2)no1,?,?,?,16.9µM*,?
Cc1ccc(N2CC(C(=O)Nc3cccc(C(=O)NC4CC4)c3)CC2=O)cc1 (configuration not stated),-2.3%,-3.6%,0.3%,0.4%,·
CC(=O)Nc1ccccc1OCC(=O)c1ccc2c(c1)OCO2,3.55µM*,?,3.16µM*,-7.8%,·
Clc1ccc(-c2ccc(C=Nc3ccc(N4CCOCC4)cc3)o2)c(Cl)c1,0.8%,1.9%,0.4%,-19.6%,-22.9%
COC(=O)c1ccccc1NC(=O)Nc1ccc2c(c1)OCO2,21.0%,?,26.3%,?,-15.4%
Cc1ccc(NC(=O)c2cc3ccccc3oc2=N)cc1,0.447µM*,?,0.708µM*,0.19µM*,·
O=C(Cc1ccccc1[N+](=O)[O-])NCc1ccccc1Cl,3.55µM*,?,2.82µM*,7.57µM*,?
Cc1c(C)n(CCO)c2ncnc(Nc3ccc(F)cc3)c12,24.7%,?,?,19µM*,·
Cc1ccc(C)c(C(=O)COc2ncnc3ccccc23)c1,8.2%,1.6%,17.7%,?,14.2%
CCSc1nnc(-c2ccc(Cl)cc2Cl)o1,2.51µM*,4.11µM*,?,9.53µM*,?
Cc1ccc(S(=O)(=O)N2CCC(N3CCN(Cc4ccccc4)C(=O)C3=O)CC2)cc1C,·,·,·,-5.3%,·
CCN1C(=O)/C(=C/C=C2\C=CN(CC)c3ccccc32)SC1=S,?,?,3.16µM*,?,9.1%
Cc1cc(N2CCOCC2)n2ncc(-c3ccc(Cl)cc3)c2n1,2.24µM*,?,0.631µM*,0.601µM*,·
OCc1cn(-c2ccccc2)nc1-c1ccco1,?,?,23.8%,16.9µM*,-4.6%
COc1cccc(-c2cc(C(F)(F)F)nc(-n3nc(C)c(Br)c3C)n2)c1,·,·,·,-1.1%,6.1%
